Y pestis TopoI: blocks Yersinia pestis topoisomerase I activity; 360,000 compounds, 0.064% hits; activity, % at 10 µM; AID 504884; Y. pestis Topo-I cleavage product accumulation, plate reader; in the data active means activity above about 50%, passing the limit was not always enough
MazF activator: MazEF (E. coli) toxin RNase activation | 350,000 compounds, 0.32% hits | activation, % at 20 µM | P0AE70 | FAM/BHQ RNA-DNA oligo cleavage fluorescence, 5 h; in the data active means activation above about 50%
Target sequence (P0AE70 whole entry, looked up): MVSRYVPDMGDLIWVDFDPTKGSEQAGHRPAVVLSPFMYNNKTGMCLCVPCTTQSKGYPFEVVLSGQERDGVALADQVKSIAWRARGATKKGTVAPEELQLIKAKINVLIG
VHR inh abs: DUSP3 (human) phosphatase inhibition. P51452. recombinant VHR phosphatase, pNPP absorbance. inhibition, % at 13.3 µM. 290,000 compounds, 0.52% hits. AID 1654; in the data active means inhibition above about 50%
Target sequence (P51452 whole entry, looked up): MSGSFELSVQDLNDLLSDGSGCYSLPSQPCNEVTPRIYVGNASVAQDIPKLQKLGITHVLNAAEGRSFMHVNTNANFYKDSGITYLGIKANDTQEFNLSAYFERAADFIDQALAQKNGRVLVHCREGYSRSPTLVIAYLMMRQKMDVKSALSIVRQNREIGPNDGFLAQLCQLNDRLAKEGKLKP
PrPC TRFRET: cell surface PrPC inhibition, primary TR-FRET screen | TR-FRET read-out | 370,000 compounds, 0.43% hits | P04156 | inhibition, % at 13.8 µM; in the data active means inhibition above about 24%; further: 0% = median of the test wells and 100% = reference compound wells
Vc quorum ag: induces V. cholerae light production without autoinducers; V. cholerae BH1578 lux reporter, luminescence, 6 h; activation, % at 18.7 µM; 350,000 compounds, 0.16% hits; in the data active means activation mostly above about 9.7%, no sharp cut-off
CCHF vOTU inh: CCHFV vOTU protease inhibition; Pep-AMC fluorescence; 370,000 compounds, 0.55% hits; inhibition, % at 11.5 µM; AID 651958; in the data active means inhibition above about 30%; further: 0% = vehicle wells with enzyme and 100% = no enzyme wells
PrPC confirm: confirmation of inhibitors of cell surface human prion protein. inhibition, % at 13.8 µM. 1,500 compounds, 65% hits. cell surface PrPC level, TR-FRET. shares compounds with PrPC TRFRET; in the data active means inhibition above about 25%
LD9 tox: counter-screen for PrPc inhibitors: cytotoxicity in LD9 cells; shares compounds with PrPC TRFRET; luminescence viability; inhibition, % at 13.8 µM; 1,500 compounds, 29% hits; in the data active means inhibition above about 9.5%
* = called active by the depositor; i = inactive; x = no result given. In the library only some 1.8% were active in any assay of this set; here they are far more common.

SMILES | Y pestis TopoI | MazF activator | VHR inh abs | PrPC TRFRET | Vc quorum ag | CCHF vOTU inh | PrPC confirm | LD9 tox
Cc1cccc(NNC(=O)C(=O)NNc2cccc(C)c2)c1 | 9 | 6 | 5 | 29* | -1 | -2 | 21 | -3
COc1cc(/C=N/NC(=O)c2ccccc2)ccc1O | -3 | 1 | 10 | 0 | i | 7 | x | x
O=C(Nc1cccc(Cl)c1)OC1CCC12CCC(c1ccccc1)CC2 (centres undefined) | x | x | x | 10 | x | 10 | x | x
N#Cc1c(N2CCSCC2)nsc1-c1ccccc1Cl | 31 | -10 | 21 | 27* | -1 | 19 | 23 | -7
COc1ccc(S(=O)(=O)N(C)CC(=O)NCCN2CCOCC2)cc1Cl | 1 | 5 | 11 | -1 | 0 | 10 | x | x
COc1cc(C(O)c2nc(-c3cccs3)cs2)ccc1F (centres undefined) | -7 | x | x | -6 | i | 3 | x | x
O=C(Nc1ccc2c(c1)OCO2)N1CCC(c2nc3ccc(Cl)cc3[nH]2)CC1 | x | x | x | -6 | x | -3 | x | x
Cc1ccc2c(c1)c(=O)c1c3n2CCN(CC#N)C3CC1 (centres undefined) | 20 | -3 | 30 | -2 | 0 | -6 | x | x
CC(C)Nc1ncnc2ccc(Br)cc12 | 0 | -5 | -2 | 25* | i | 4 | 34* | 5
O=C(Nc1cccc(-c2nc3ccccc3[nH]2)c1)c1cccc(NC(=O)c2ccco2)c1 | 5 | 66* | 39 | 37* | 3 | 0 | -6 | 18*
CSc1ccc(-c2cc3c(c4c2ccn4C)C2CCC3O2)cc1 (centres undefined) | x | x | x | -3 | x | -31 | x | x
O=[N+]([O-])c1ccc(N/N=C/c2cccc(O)c2O)c(S(=O)(=O)N2CCOCC2)c1 | 8 | 9 | -8 | -19 | i | 12 | x | x
Cc1ccc(Nc2nc(NCc3ccco3)c3ccccc3n2)cc1 | 3 | -9 | 41 | 35* | -1 | 21 | 43* | 24*
Cc1nn(Cc2ccc(Cl)c(Cl)c2)c(C)c1NC(=O)c1cc(CC(C)C)on1 | 29 | 5 | 11 | 49* | 0 | 9 | 51* | 1
COc1ccc(NC(=O)NNC(=O)COc2ccc3cc(Br)ccc3c2)cc1OC | 0 | -29 | -23 | 42* | 1 | 4 | 69* | -7
COc1ccc(C(=O)/C(C#N)=N/Nc2ccccc2[N+](=O)[O-])cc1 | -11 | -3 | -7 | 0 | 0 | 5 | x | x
CC(=O)OC1(C)CC(C)C(=O)C(C(O)CC2CC(=O)NC(=O)C2)C1 (centres undefined) | -5 | 6 | x | 91* | -1 | 6 | 101* | 55*
O=C(Nc1ccc(NC(=O)C2CC2)cn1)c1ccccc1 | 1 | 7 | -8 | -1 | 0 | 3 | x | x
Fc1ccccc1COc1ccc(Br)cc1CNCc1ccncc1 | 28 | -6 | 4 | 25* | 0 | 5 | 23 | 17*
O=C(NCc1ccco1)c1cccc(-c2nnc(-c3ccccc3)o2)c1 | 11 | 3 | 15 | 26* | i | 8 | 15 | 4
CC(CN1CCC(n2nccc2NC(=O)CCCc2ccccc2)CC1)c1ccccc1 (centres undefined) | 24 | -4 | 7 | -7 | -1 | 14 | x | x
O=C(Nc1ccc(N2CCN(C(=O)c3ccccc3)CC2)cc1)c1ccc([N+](=O)[O-])o1 | 14 | 4 | 5 | 26* | -1 | 4 | 22 | 93*
COC(=O)c1ccc(NC(=O)c2nc(S(=O)(=O)Cc3cccc(C)c3)ncc2Cl)cc1 | 21 | 9 | -9 | 84* | 0 | 9 | 46* | 96*
CCS(=O)(=O)n1nc(-c2ccccc2)cc1N | -4 | 4 | 25 | -1 | 0 | 3 | x | x
C=C(C)CSc1nc2sc(C)c(C)c2c(=O)n1C | x | x | x | 3 | x | 4 | x | x
CCOc1ccccc1N=C1SCC(C)N1C(=O)C1CCN(c2ncnc3sc(C)c(C)c23)CC1 (centres undefined) | 19 | -2 | x | 40* | -5 | 0 | 56* | -7

Screens: PubChem, several laboratories
